Source: publication PMC5700166

Key:
[1] = target: T1, GST-Nv-NF-kB (Ser allele) (Nematostella vectensis, UniProt A7UNT2 2-411); assay: protein-binding microarray (PBM); PBM: ~300 nM protein, 6 mM HEPES pH 7.8, 80 mM KCl, 0.5 mM EDTA, 0.5 mM EGTA, 6% glycerol, 35 ng/ul poly-dIdC, 1% milk, 1 h, room temperature; Ap Aiptasia and Nv Nematostella (sea anemones) / Co Capsaspora / Aq Amphimedon (sponge) / Dm Drosophila / Hu human; RHD is the Rel homology domain; high values mean tight binding; settings: dsDNA, one strand shown
T1 sequence: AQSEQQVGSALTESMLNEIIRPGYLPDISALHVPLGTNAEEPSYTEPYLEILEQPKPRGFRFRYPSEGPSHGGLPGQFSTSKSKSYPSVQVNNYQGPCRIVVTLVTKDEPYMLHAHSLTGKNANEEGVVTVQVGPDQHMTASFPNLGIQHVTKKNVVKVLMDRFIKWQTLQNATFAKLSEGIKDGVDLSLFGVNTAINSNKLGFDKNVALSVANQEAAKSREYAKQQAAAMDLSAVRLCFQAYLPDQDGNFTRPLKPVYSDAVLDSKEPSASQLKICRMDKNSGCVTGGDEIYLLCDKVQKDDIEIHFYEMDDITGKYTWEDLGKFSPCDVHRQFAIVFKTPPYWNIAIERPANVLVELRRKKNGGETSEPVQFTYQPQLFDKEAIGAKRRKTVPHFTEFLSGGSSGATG

GST-Hu-p50 = GST-Hu-p50 (Homo sapiens, UniProt P19838 7-356); assay: as above; settings: dsDNA, one strand shown
GST-Hu-p50, sequence (P19838 7-356): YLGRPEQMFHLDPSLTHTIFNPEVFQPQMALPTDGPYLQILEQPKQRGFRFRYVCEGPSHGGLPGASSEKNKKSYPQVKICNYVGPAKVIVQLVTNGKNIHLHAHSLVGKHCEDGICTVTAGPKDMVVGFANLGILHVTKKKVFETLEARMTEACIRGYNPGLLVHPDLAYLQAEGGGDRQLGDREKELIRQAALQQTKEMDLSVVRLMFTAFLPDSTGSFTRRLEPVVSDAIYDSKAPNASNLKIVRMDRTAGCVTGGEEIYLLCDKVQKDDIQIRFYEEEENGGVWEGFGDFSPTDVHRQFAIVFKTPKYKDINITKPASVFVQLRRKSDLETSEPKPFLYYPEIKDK

Sequence	binding signal [1] [z-score]	binding signal (GST-Hu-p50) [z-score]
CCGATTAACATCAGTCCCGCACTTGATGTTAATCGGGTCTTGATTCGCTTGACGCTGCTG	1.03	1.18
CCGATTAACATCAGGGGGTTAACTGATGTTAATCGGGTCTTGATTCGCTTGACGCTGCTG	4.34	4.57
CCGATTAACATCAGGGAATCTCATGATGTTAATCGGGTCTTGATTCGCTTGACGCTGCTG	3.31	2.5
CCGATTAACATCAGACCTCCCCCTGATGTTAATCGGGTCTTGATTCGCTTGACGCTGCTG	4.4	3.87
CCGATTAACATCAAGTACCCCCCTGATGTTAATCGGGTCTTGATTCGCTTGACGCTGCTG	4.15	3.94
CCGATTAACATCAGAAAATCCCATGATGTTAATCGGGTCTTGATTCGCTTGACGCTGCTG	3.29	3.86
CCGATTAACATCAAGTATTCCCATGATGTTAATCGGGTCTTGATTCGCTTGACGCTGCTG	2.35	1.64
CCGATTAACATCACTTGGGAAACTGATGTTAATCGGGTCTTGATTCGCTTGACGCTGCTG	2.07	1.38
CCGATTAACATCAGGAAATCCCATGATGTTAATCGGGTCTTGATTCGCTTGACGCTGCTG	1.81	3.19
CCGATTAACATCAGGAGAATCCCTGATGTTAATCGGGTCTTGATTCGCTTGACGCTGCTG	1.07	1.64
CCGATTAACATCAGGAAATTTGATGATGTTAATCGGGTCTTGATTCGCTTGACGCTGCTG	1.01	1
CCGATTAACATCAGGGAGCTACCTGATGTTAATCGGGTCTTGATTCGCTTGACGCTGCTG	1.68	1.35
